Measurements: ChEMBL document CHEMBL1201862, “PubChem BioAssay data set” (2004)
In all, about 400,000 compounds went through this assay and about 2,100 (0.53%) were called active. Inconclusive results (about 14%) are left out. No rule for the calls is given here. Many of the other results were omitted from the sample, so actives are more common in it than they were.

Each molecule was assayed against Ataxin-2 (Homo sapiens) (UniProt Q99700) (assay: qHTS for Inhibitors of ATXN expression.).
Format: functional

Sequence of Ataxin-2 (Homo sapiens) (Q99700 whole entry): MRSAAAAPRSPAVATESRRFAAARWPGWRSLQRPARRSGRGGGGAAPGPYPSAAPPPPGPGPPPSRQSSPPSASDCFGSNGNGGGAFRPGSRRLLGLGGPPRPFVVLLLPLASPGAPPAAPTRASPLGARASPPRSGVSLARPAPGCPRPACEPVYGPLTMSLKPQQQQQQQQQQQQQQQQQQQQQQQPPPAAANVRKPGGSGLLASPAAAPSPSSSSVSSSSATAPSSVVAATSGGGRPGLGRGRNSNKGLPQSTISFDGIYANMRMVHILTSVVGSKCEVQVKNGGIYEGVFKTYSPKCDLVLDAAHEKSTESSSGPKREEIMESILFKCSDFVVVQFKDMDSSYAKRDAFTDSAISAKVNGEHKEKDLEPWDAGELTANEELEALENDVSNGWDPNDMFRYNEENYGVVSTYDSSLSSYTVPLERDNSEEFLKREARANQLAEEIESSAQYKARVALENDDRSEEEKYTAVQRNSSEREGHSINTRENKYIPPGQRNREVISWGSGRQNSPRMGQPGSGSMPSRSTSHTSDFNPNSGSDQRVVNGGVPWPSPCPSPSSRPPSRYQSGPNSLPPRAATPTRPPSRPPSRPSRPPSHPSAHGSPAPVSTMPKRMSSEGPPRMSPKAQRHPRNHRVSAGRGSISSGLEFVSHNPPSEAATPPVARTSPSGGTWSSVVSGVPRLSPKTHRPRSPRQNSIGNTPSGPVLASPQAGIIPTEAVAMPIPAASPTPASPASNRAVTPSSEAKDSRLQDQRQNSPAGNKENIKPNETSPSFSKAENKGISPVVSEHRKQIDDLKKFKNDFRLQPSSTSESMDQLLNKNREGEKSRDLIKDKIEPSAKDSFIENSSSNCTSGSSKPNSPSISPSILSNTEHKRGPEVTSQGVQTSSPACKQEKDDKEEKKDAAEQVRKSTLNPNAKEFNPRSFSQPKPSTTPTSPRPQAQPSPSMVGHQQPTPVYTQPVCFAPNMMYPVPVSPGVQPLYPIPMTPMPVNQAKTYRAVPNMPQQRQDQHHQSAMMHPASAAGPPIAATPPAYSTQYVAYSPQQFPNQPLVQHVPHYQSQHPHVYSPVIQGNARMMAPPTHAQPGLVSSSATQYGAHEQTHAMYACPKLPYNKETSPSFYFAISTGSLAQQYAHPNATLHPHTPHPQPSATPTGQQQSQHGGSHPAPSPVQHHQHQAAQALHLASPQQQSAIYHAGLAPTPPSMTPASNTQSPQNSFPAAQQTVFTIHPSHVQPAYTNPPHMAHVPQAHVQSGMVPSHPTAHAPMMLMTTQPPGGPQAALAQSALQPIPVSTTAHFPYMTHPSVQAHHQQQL

Compound | Potency
C/C(=N\Nc1ncc(Cl)cc1Cl)c1ccccn1 | inactive
CCOC(=O)NC(=O)/C(=C/Nc1ccc(Cl)c(Cl)c1Cl)C(C)=O | inactive
COc1ccc(C(=O)/C=C/c2ccc(O)cc2)c(O)c1C/C=C(\C)CCC=C(C)C | 39.8 µM (active)
CCOc1ccccc1N(CC(=O)NCCSc1ccccn1)S(=O)(=O)c1ccccc1 | inactive
COc1ccc2nc(C)cc(SCC(=O)N/N=C/c3cccc4ccccc34)c2c1 | 22.4 µM (active)
Cc1ccc2nc(O)c(C3C(C#N)=C(N)Oc4c3ccc3cccnc43)cc2c1 (centres undefined) | 22.4 µM (active)
O=C1OCCN1C(=O)[C@H]1[C@H](c2ccc(F)cc2)C(c2ccccc2)=NN1c1ccccc1 | inactive
CC(C)Cc1nc2sc3c(SCC(N)=O)ncnc3c2c2c1CCC2 | inactive
CCCn1nc(NC(=O)COC)c2cc3cccc(C)c3nc21 | inactive
CCOc1cc(CNCCO)cc(Br)c1OCc1ccc(Cl)cc1Cl | 39.8 µM (active)
CCCn1c(/C=C/c2cc[n+](C)cc2)nc2ccccc21 | inactive
COC(=O)C1=C(C)N(Cc2ccccc2)C(NCCc2c[nH]c3ccccc23)=N[C@H]1c1cccc(C(F)(F)F)c1 | 25.1 µM (active)
O=C(COc1ccc(Cl)cc1)NNC(=O)CSc1nncs1 | inactive
CCCc1cc(NCCOCCO)n2c(nc3ccccc32)c1C#N | inactive
CCCCCc1c(-c2cccc(Br)c2)ncn1CCc1ccccc1OC | 39.8 µM (active)
O=C(/C=C/Sc1ccccc1)c1ccc(Cl)cc1 | 11.2 µM (active)
COCCCn1c(=N)c(C(=O)NC2CCCC2)cc2c(=O)n3cccc(C)c3nc21 | inactive
O=C1Nc2ccc(S(=O)(=O)NCCCO)c3cccc1c23 | inactive
CC1(Cc2ccccc2Cl)C(=O)Nc2cc(-c3ccccc3Cl)ccc21 (centres undefined) | 39.8 µM (active)
O=C(c1ccccn1)N(c1ccccc1)C1(C(=O)NC2CCCCC2)CCCCC1 | inactive
CN(Cc1cn(C)nc1-c1ccc(Oc2ccccc2)cc1)Cc1cnc2ccccn12 | 35.5 µM (active)
CCc1ccc(NC(=O)N(Cc2cn(CC)c3ccccc23)C2CCCCC2)cc1 | 35.5 µM (active)
Cc1cc(/C=C2\Cc3ccccc3C2=O)c(C)n1-c1ccccc1 | inactive
COc1ccc(-c2cc(C(=O)Nc3ccc(C(N)=O)cc3)c3ccccc3n2)cc1OC | inactive
Cc1ccc(C)c(OCCn2c(C3CC(=O)N(Cc4ccc(F)cc4)C3)nc3ccccc32)c1 (centres undefined) | 39.8 µM (active)

Compound | Potency
O=C(CN1CCN(c2ccccc2)CC1)Nc1scc2c1c(=O)oc1ccccc12 | inactive
COc1ccc(C2Nc3cc(OC)ccc3-n3cccc32)cc1 (centres undefined) | inactive
CCSc1ccc(-c2nn(-c3ccccc3)cc2/C=C(/C#N)C(=O)NCCCOC)cc1 | inactive
COc1ccc(C(=O)OCCOc2ccccc2C(C)=O)c(O)c1 | inactive
OCCCNc1nc(-c2ccccc2)c2cc(Cl)ccc2n1 | inactive
COc1cccc(CNC(=O)CCCc2nnc3n(C)c(=O)c4sccc4n23)c1 | inactive
CN(C)C(=S)N=Nc1[nH]c2ccccc2c1O | 1.12 µM (active)
C=CCNC(=O)c1cc2c(=O)n3cccc(C)c3nc2s1 | inactive
COc1ccc(/N=C/C2=C(O)c3c(sc(C)c3C)N(C)S2(=O)=O)cc1 | inactive
COc1cc(CCN=Cc2cc(Cl)cc(Cl)c2O)c([N+](=O)[O-])cc1OC | inactive
NC(=O)c1ccsc1NC(=O)Cc1ccc([N+](=O)[O-])cc1 | inactive
Cc1c2ccccc2nc2c(F)c(NC(C)C)c(F)c(F)c12 | inactive
S=C(NCCCN1CCOCC1)NC1CC1 | inactive
CC(Oc1cc(F)ccc1[N+](=O)[O-])C(=O)Nc1ccc(S(=O)(=O)N2CCCC2)cc1 (centres undefined) | inactive
CCC1C/C(=C\c2cccnc2)C(=O)/C(=C/c2cccnc2)C1 (centres undefined) | 14.1 µM (active)
CCCOc1ccc(-c2c(=O)n(OCC(=O)OCC)c3ccccc3[n+]2[O-])cc1 | inactive
Fc1cccc(Cc2c(-c3ccco3)nc3ccc(Br)cn23)c1 | 39.8 µM (active)
Cc1ccccc1/C=C/c1cc[n+](C)cc1 | inactive
COc1ccc(C2CC(c3ccccc3C(F)(F)F)=NN2c2ccc(S(N)(=O)=O)cc2)cc1 (centres undefined) | inactive
O=C(O)/C=C\C(=O)Nc1ccc(OC(F)F)cc1 | inactive
COc1cc(/C=C2\C(=N)N3N=C(CC(=O)N4CCOCC4)SC3=NC2=O)cc(OC)c1O | inactive
Cc1nn(C)cc1N1C(=O)c2cccc3c(N)ccc(c23)C1=O | inactive
O=C(NCC1Cc2cccc(-c3cccnc3)c2O1)c1ccc2cc[nH]c2c1 (centres undefined) | inactive
CC1=CC(=Cc2sc3ccccc3[n+]2C)C=C(C)N1CC1CCCO1 (centres undefined) | inactive
Cc1ccc2nc(N3CCN(CCO)CC3)nc(-c3ccccc3)c2c1 | inactive

Compound | Potency
COc1ccccc1-c1c(C#N)c(N)nc2c1CCC2 | inactive
COc1ccc(NC(=O)C2=CN3CCS(=O)(=O)N=C3C=C2)c(OC)c1 | inactive
O=C(Cn1ncc(Cl)c(Cl)c1=O)NC1CCCCC1 | 28.2 µM (active)
O=C(CNC(=O)c1ccc(Cl)cc1)Nc1ccccc1C(F)(F)F | inactive
Cc1cccn2c(=O)c3cc(C(=O)NCc4ccco4)c(=N)n(C4CCCCC4)c3nc12 | inactive
CCOC(=O)/C(C#N)=C1\CC2CCC1(C)C2(C)C (centres undefined) | inactive
N#CCCn1nc(-c2ccc(Br)cc2)cc1Nc1ccccc1NC(=O)C(F)(F)F | inactive
CC(=O)Nc1ccc(S(=O)(=O)[N-]c2nc3ccccc3nc2-[n+]2ccc(NC(=O)c3ccc(F)cc3)cc2)cc1 | inactive
NCCCCCCNS(=O)(=O)c1cccc2c(Cl)cccc12 | 39.8 µM (active)
CCN(CC)c1cc(C)c2cc(NC(=O)c3cccc(OC)c3)ccc2n1 | 39.8 µM (active)
CCCCN(C)S(=O)(=O)c1ccc(C(=O)Nc2sc3c(c2C(=O)OCC)CCN(C(C)C)C3)cc1 | inactive
Cc1cc(/C=C2/C(=N)N3C(c4ccccc4)=CSC3=NC2=O)c(C)n1-c1ccccc1 | inactive
COC(=O)C1CCN(C(=O)c2cc3c(=O)n4cccc(C)c4nc3n2Cc2ccccc2)CC1 | inactive
C/C(=N\Nc1nc2ccccc2s1)c1ccc(Br)s1 | inactive
CCOc1ccc(NC(=O)COC(=O)CNC(=O)c2ccc(-c3ccccc3)cc2)cc1 | inactive
Cc1ccc(NC(=O)CSc2nnc(-c3cc(C)on3)o2)cc1 | inactive
CCC/C=C/c1ccc(CN2C(CC(C)C)C(=O)N(Cc3cn(CCC4OCCCO4)nn3)CCS2(=O)=O)cc1 (centres undefined) | 39.8 µM (active)
OC[C@@H]1[C@@H](c2ccc(Cl)cc2)C(c2cccc(Cl)c2)=NN1c1ccccc1 | inactive
COc1ccc(CN2CCCC(N3CCN(c4cccc(Cl)c4)CC3)C2)cc1OC (centres undefined) | inactive
COc1ccc(-c2c(NC(=O)c3ccco3)n(-c3ccc(C)cc3)nc(C)c2=O)cc1 | inactive
O=c1c2sccc2nc(SCc2cc(=O)n3cc(Br)ccc3n2)n1Cc1ccccn1 | inactive
Cc1cc(Oc2nc3c(C)cccn3c(=O)c2/C=C(\C#N)S(=O)(=O)c2ccccc2)ccc1Cl | 39.8 µM (active)
COCCCNC(=O)c1cc2c(=O)n3cccc(C)c3nc2n(C(C)C)c1=N | inactive
C[C@H]1CN([C@@H](C)CO)C(=O)Cc2cc(NC(=O)CCC(F)(F)F)ccc2O[C@H]1CN(C)Cc1ccc(-c2ccccc2)cc1 | 35.5 µM (active)
Nc1ccc2c(c1)Oc1ccccc1C=C2 | inactive

Compound | Potency
OC1=C2C(=Nc3ccccc3SC2c2ccc(Cl)c(Cl)c2)c2ccccc21 (centres undefined) | 31.6 µM (active)
CC(C)NC(=O)N1c2ccccc2Sc2ccccc21 | inactive
CCOCCCn1c(=N)c(C(N)=S)cc2c(=O)n3cccc(C)c3nc21 | inactive
Cc1cccc(NS(=O)(=O)c2ccc(C)c(C(=O)NC3CCN(Cc4ccccc4)CC3)c2)c1 | inactive
CC(NC(=O)OC(C)(C)C)C(=O)Oc1cc2oc(=O)cc(-c3ccccc3)c2cc1Cl (centres undefined) | inactive
CC(=O)/N=c1\c(C#N)cc2c(=O)n3ccccc3nc2n1Cc1ccccc1 | inactive
Cc1cc(-n2c(=O)c(C#N)cc3c(=O)n4cccc(C)c4nc32)no1 | inactive
NS(=O)(=O)c1ccc(CCNS(=O)(=O)c2ccc(Cl)s2)cc1 | inactive
Cc1cc(C)cc(N2C(=O)C=CC2=O)c1 | 28.2 µM (active)
CC(C)(C)c1ccc2c(c1)OC(C(=O)N/N=C\c1ccncc1)CO2 (centres undefined) | inactive
CCN(C(=O)Cc1c(C(=O)O)n(CC)c2ccccc12)c1ccccc1C | inactive
CCCCC(=O)NC(c1ccco1)c1cc(Cl)c2cccnc2c1O (centres undefined) | inactive
CCOc1nc(Nc2ccc([N+](=O)[O-])cc2)nc(NC(C)(C)C)n1 | inactive
O=C1c2ccc([N+](=O)[O-])cc2C(=O)N1c1ccc(Cl)cn1 | inactive
O=C(CC(=O)c1c(F)cccc1Cl)c1ccccc1O | inactive
CC(C)(O)C#Cc1ncc(C(F)(F)F)cc1Cl | inactive
COc1cc(/C=N/Nc2nc(-c3ccc(S(=O)(=O)N(C)C)cc3)cs2)ccc1O | 35.5 µM (active)
CCOc1ccc2nc(C)cc(Nc3cccc([N+](=O)[O-])c3)c2c1 | 39.8 µM (active)
Cc1ccc2sc(N(CCCN(C)C)C(=O)c3ccc(Br)s3)nc2c1C | 35.5 µM (active)
CCCN(CCC)S(=O)(=O)c1ccc(C(=O)Nc2sc3c(c2C(=O)OC)CCN(CC)C3)cc1 | inactive
COc1ccc(C2=NN3C(C2)c2ccccc2OC3c2cccs2)cc1 (centres undefined) | inactive
N#C/C(=C(/O)COC(=O)CCCNC(=O)c1ccc(Cl)cc1)c1nc2ccccc2[nH]1 | 25.1 µM (active)
COc1cc2sc3cc(NCCCN4CCOCC4)ccc3c(=O)c2cc1OC | inactive
CCc1ccc(S(=O)(=O)ON2C(=O)c3ccccc3C2=O)cc1 | 23.8 µM (active)
